Drawing on ChEMBL document CHEMBL4513216, “Probing the Open Global Health Chemical Diversity Library for Multistage-Active Starting Points for Next-Generation Antimalarials” (ACS Infect Dis, 2020), this text covers INHIBITION for 68 compounds.

Structures are written as SMILES. Out of some 69,000 compounds screened, about 8,600 (12%) showed an effect of 50% or more. Shown is part of a subset that was picked to be rich in strong results.

This assay concerns Plasmodium berghei. The experiment in a line: Screen against P. berghei liver stage (PbLuc), transformed with Luciferase, at 10uM. It counts as functional, HepG2. The following applies: tested at 10 uM.
As to `CN1CC(c2ccccc2)CC12CCN(C(=O)c1ccc(Cl)cn1)CC2` (stereo not drawn), the INHIBITION is given as 28.5%.

Consider `CN1CCOC[C@H]1c1nc(C(C)(C)C)c[nH]1`, for which the INHIBITION is 50.2%. Under `Cc1noc(O)c1Cc1ccc2ccccc2c1` stands -26.2%; under `COc1ccc2nnc(CCCC(=O)NCCc3ccccc3)n2n1`, -31%; under `CNc1nc2c(s1)C(=O)CN(C(=O)[C@@H](N)Cc1cccc(OC)c1)C2`, 45.6%.

With `Fc1cc(CCNc2ccc3nccn3n2)c2c(c1)COCO2`, the INHIBITION is listed as 48.2%. To `CSc1ccccc1C(=O)N1CCN(C)C2(CCC(=O)N(C)CC2)C1` (stereo not drawn) belongs 46.7%; to `O=C1CN(Cc2cn(C3CCN(C4CSCCSC4)CC3)nn2)CCN1`, 65.6%; to `Cn1nc(C2CCNC2)c2c(C(=O)NC3CC3)cc(C3CC3)nc21` (stereo not drawn), 45.8%. Under `Cc1cc(C(F)(F)F)nc(C2(C)CCCN2CC(N)=O)n1` (stereo not drawn) stands 14.385%; under `Cc1cccc(C)c1NC(=O)CNC(C)Cc1ccsc1` (stereo not drawn), 34.6%.

For `COc1ccc(C(=O)N2CCCC(NC(=O)C(C)C)C2)c(O)c1` (stereo not drawn), the INHIBITION was found to be -9.19%.

Take `Nc1cccc(C2CN(C(=O)CN3CCOCC3)CCO2)n1` (stereo not drawn): the INHIBITION is reported as 36%. To `COC(=O)c1cccc(CNC(=O)NCCC(F)(F)F)c1` belongs 41.4%.

Consider `N#Cc1ccc(NCc2cccc(COC3CCOCC3)c2)nc1`, for which the INHIBITION turned out to be 7.58%. To `COc1cc(O)ccc1CN1CCN(C2CCc3ccccc3C2)CC1` (stereo not drawn) belongs 37.6%; to `O=C(COc1ccccc1)N1C[C@@H](O)[C@H](N2CCCC2)C1`, 37%; to `CCN1Cc2c(C(=O)NC(C)C)ncn2-c2ccccc2S1(=O)=O`, 31.1%. Regarding `CCn1c(N)nc2cc(C(=O)NCc3cccc(C)c3C)cnc21`, the INHIBITION is recorded as -25.7%. `O=C1CCN(CCS(=O)(=O)c2ccc(Cl)cc2)CCN1`: the INHIBITION was 7.43%.

Regarding `CCn1nc2c(cc1=O)CN(Cc1nc(-c3ccoc3)no1)CC2`, the INHIBITION is 42.1%. Under `COc1ccc(CCC(=O)N2CCNCC2C(=O)N2CCOCC2)cc1` (stereo not drawn) stands 30.3%. Under `Cc1ccc(-c2cc(C(=O)NCCC3=CCCCC3)[nH]n2)o1` stands 49.9%; under `COCCNC(=O)CN(C)C(C)c1nc(C)no1` (stereo not drawn), 58.5%; under `Cc1nc(C)n(CC2CN(Cc3ccccc3C#N)CCO2)n1` (stereo not drawn), 5.9%. To `CNCCNc1ccc(-c2nc(-c3cccc(OC)c3OC)no2)cn1` belongs 25.8%. Regarding `Cc1nc(C(=O)N2CCN(C(=O)N(C)C)[C@@H]3CS(=O)(=O)C[C@@H]32)cs1`, the INHIBITION is given as 57.8%. Under `Cc1cc(C)nc(N2CCC(C(=O)Nc3n[nH]c(C(C)C)n3)CC2)n1` stands 24.7%; under `Cc1nc(CN2C(=O)C[C@H]3[C@H]2CCN3C2CCOCC2)cs1`, 20.1%. Turning to `O=C(c1ccsc1)N1C[C@@H]2OCCN(CCN3CCCC3)[C@@H]2C1`, the INHIBITION came out at 82.3%. On to `CSCCc1ccc(NC(=O)NCc2ccnc(N(C)C)c2)cc1`, for which the INHIBITION turned out to be 72.85%. Under `O=C(N[C@H]1CN(Cc2ccsc2)[C@@H]2CCCO[C@H]12)C1CC1` stands 48.2%; under `Fc1ccc(-c2nc(CNCCn3cccn3)cs2)cc1`, 4.02%; under `O=C(Cc1ccccc1)N1CCC2(CC1)COCCN2CC1CC1`, 6.6%. To `CCn1c(C(=O)N2CCN(CC(C)O)CC2)cc2ccccc21` (stereo not drawn) belongs 35.7%. To `CNc1ncccc1CN1CCN(C)CC(C(N)=O)C1` (stereo not drawn) belongs 33.2%; to `CC(C)(CO)N1CCN(S(=O)(=O)CCCF)CC1`, -15.565%; to `Cc1cnnn1Cc1nnn2c1CN(Cc1ccccn1)CCC2`, 42.6%. `COC(=O)c1sc(C(F)(F)F)cc1OC`: the INHIBITION is on record as 43.2%. For the compound `O=C1NCCN1C1CCN(CCOc2cccc3ccccc23)CC1`, the INHIBITION turned out to be 69.1%. To `COCCS(=O)(=O)NC(C)c1ccc(-n2nc(C)cc2C)cc1` (stereo not drawn) belongs 69.7%; to `CNC(=O)NC(=O)CN1CCN(CC2CC2)c2ccccc21`, 46.4%. Under `CC(C)(C)NC(=O)COc1ccc(CNCCOc2ccccn2)cc1` stands 18.6%; under `Cc1cc(=O)[nH]cc1C(=O)N1CCN(C)c2ccccc2C1`, 42.8%. For the compound `Cc1ccc(C(=O)N2CCOC(c3nc(-c4ncccn4)no3)C2)cc1` (stereo not drawn), the INHIBITION is 11.1%. Regarding `CCc1nc(CC(=O)N2CCn3c(C)nnc3C2)cs1`, the INHIBITION amounted to 27.45%. Under `CCn1nc2c(cc1=O)CN(CCCN1CCCC1=O)CC2` stands 16.8%; under `CC(Cc1cn(CCc2nc(N)cc(O)n2)nn1)c1ccccc1` (stereo not drawn), 24.9%; under `CCS(=O)(=O)N1CC[C@@H]2[C@H](CC1)N(Cc1cccc(C)n1)CCS2(=O)=O`, 49.7%. Under `CN(Cc1ccc2c(c1)OCCO2)Cc1nc2c(cnn2C)c(=O)[nH]1` stands 59.4%; under `O=C([C@@H]1CCCN1c1nccc(Nc2ccccc2)n1)N1CCCCC1`, 78.7%. Under `O=C(c1cnccn1)N1CCCC2(CCN(c3ncccn3)C2)C1` (stereo not drawn) stands 9.63%; under `CNCC(=O)Nc1cccc(-c2cnc(NCCO)nc2)c1`, 23.4%; under `COc1c(C2CCCN2C(=O)c2cnc(C)cn2)c(C)nn1C` (stereo not drawn), -14.7%.

`Cn1cc(Br)c(=O)c(NS(=O)(=O)c2ccc(Cl)cc2)c1`: the INHIBITION was -4.68%. Under `Cc1ccc2c(c1)CN(C(=O)c1cccs1)C(CN(C)C)CO2` (stereo not drawn) stands -10.5%; under `O=C(C1=COCCO1)N1CC(Oc2nc3c(C(F)(F)F)cccc3s2)C1`, 81.1%; under `Cc1cnn(CC2CN(CC(=O)Nc3cc(C)on3)CCO2)c1` (stereo not drawn), 16.85%. To `CSCCCN(CCN1CCOCC1)Cc1ccco1` belongs 45.8%; to `O=C(CN1C(=O)CCC1=O)NCc1nn(C2CCCC2)c2c1CCCC2`, 56.3%; to `CCc1nc(NC2CCCN(C(=O)c3cccs3)C2)c2cnn(C)c2n1` (stereo not drawn), 32.8%. To `O=C([C@H]1COC[C@H]2CN(C3CCOCC3)C[C@H]21)N1CCC(F)CC1` belongs -20.4%; to `CN(C)CC1COCCN1C(=O)C1(c2cccs2)CCCC1` (stereo not drawn), 36.2%. As to `COc1cccc([C@H]2CN(C(=O)c3nnc4n3CCCC4)C[C@@H]2N)c1`, the INHIBITION was found to be 58.1%. For the compound `CCOc1ccc(OCc2nc3c(c(=O)[nH]2)CCNC3)cc1`, the INHIBITION was 26.7%. With `CNC(=O)[C@@H](C)NC(=O)c1cc(-c2ccc(F)cc2)c(C)s1`, the INHIBITION amounted to 12.4%. Under `CN(C)C(=O)CN1C[C@H]2CC[C@@H](C1)N(Cc1cccc(Cl)c1Cl)C2` stands 61.8%. To `CCc1ccc(S(=O)(=O)Nc2ccc(F)cc2C(=O)O)s1` belongs 5.605%.
